Test results as given in the supplement of paper PMC4962491.
± gives the standard deviation of the averaged measurements.

System: FaDu
Test: mitochondrial oxygen consumption rate normalised to cell number, Z score vs plate DMSO wells; higher = higher oxygen consumption (negative = OCR reduction)
Conditions: treatment time 24 h, assay medium: 5 mM glucose, 5 mM pyruvate, 4 mM glutamine
Method: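 Secondary screen: FaDu cells were incubated 24 h with the top 130 primary hits at 0.08, 0.4, 2 or 10 uM. Mitochondrial-specific OCR (basal minus antimycin A) was measured on a Seahorse XF96 in medium with 5 mM glucose, 5 mM pyruvate and 4 mM glutamine and normalised to Hoechst cell number. OCR score = (OCR - mean of plate DMSO wells) / SD of plate DMSO wells. Three repeats.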
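Further: compound exposure in DMEM (4 mM L-glutamine, 5 mM glucose), antimycin A injected at 2 µM after the basal reading and its residual OCR subtracted from basal.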

| SMILES | mitochondrial oxygen consumption rate normalised (0.08 µM) | mitochondrial oxygen consumption rate normalised (0.4 µM) | mitochondrial oxygen consumption rate normalised (2 µM) | mitochondrial oxygen consumption rate normalised (10 µM) |
| --- | --- | --- | --- | --- |
| CCCCCCCCCCCCC[N+](C)(C)Cc1ccccc1 | -1.59 ± 1.3 | -3.65 ± 1.3 | -11.5 ± 0.21 |  |
| CCC(C)n1ncn(-c2ccc(N3CCN(c4ccc(OCC5COC(Cn6cncn6)(c6ccc(Cl)cc6Cl)O5)cc4)CC3)cc2)c1=O (configuration not stated) | 0.265 ± 1.4 | 1.4 ± 0.68 | -0.554 ± 1.1 | -4.35 ± 1.6 |
| Cc1cc(CC(C)CC(C)(C)C)n(O)c(=O)c1 (configuration not stated) | 0.0907 ± 1.2 | 0.402 ± 0.1 | -4.87 ± 1.5 |  |
| Cc1cc(N)c2ccccc2[n+]1CCCCCCCCCC[n+]1c(C)cc(N)c2ccccc21 | 0.324 ± 0.65 | 0.622 ± 0.8 | -4.67 ± 2.1 | -7.52 ± 1.4 |
| COc1ccc2cc3[n+](cc2c1OC)CCc1cc2c(cc1-3)OCO2 | -0.246 ± 0.98 | -0.535 ± 0.76 | -6.29 ± 0.22 | -13.55 ± 0.13 |
| S=c1[nH]cnc2nc[nH]c12 | 0.147 ± 1.5 | 0.888 ± 1.4 | -2.8 ± 1.2 | -2.54 ± 0.98 |
| CCOC(=O)CCC(=O)O[C@H]1[C@H](O[C@@H]2[C@@H](C)[C@H](O[C@H]3C[C@@](C)(OC)[C@@H](O)[C@H](C)O3)[C@@H](C)C(=O)O[C@H](CC)[C@@](C)(O)[C@H](O)[C@@H](C)C(=O)[C@H](C)C[C@@]2(C)O)O[C@H](C)C[C@@H]1N(C)C | -0.00592 ± 1.6 | 0.83 ± 0.89 | -0.161 ± 1.9 | 1.22 ± 0.77 |
| O=C(Nc1ccc([N+](=O)[O-])cc1Cl)c1cc(Cl)ccc1O | -1.26 ± 1.4 | -0.286 ± 0.41 | 0.259 ± 0.76 | -12.5 ± 0.17 |
| C[n+]1c2cc(N)ccc2cc2ccc(N)cc21 | 0.662 ± 0.73 | -1.94 ± 0.8 | -5.7 ± 0.82 | -12.3 ± 0.21 |
| C[C@@H]1O[C@@H](OC[C@H]2O[C@@H](Oc3c(-c4ccc(O)c(O)c4)oc4cc(O)cc(O)c4c3=O)[C@H](O)[C@@H](O)[C@@H]2O)[C@H](O)[C@H](O)[C@H]1O | 0.0147 ± 1.7 | 1.67 ± 0.68 | -0.481 ± 2.6 | 1.74 ± 2.4 |
| C=C1CC[C@H](O)C/C1=C/C=C1\CCC[C@]2(C)[C@@H]([C@H](C)/C=C/[C@H](C)C(C)C)CC[C@@H]12 | -1.49 ± 2.4 | -0.211 ± 0.41 | -1.83 ± 1.7 | -2.44 ± 1.9 |
